# Assay results taken from PubChem BioAssay (Tox21).
# Where “and” joins values, the source holds several entries; their conditions need not be identical. Equal entries are not always repeated. Inconclusive results are not listed. Where a call stands in place of a potency, no number is given. Some structures have more than one record in an assay (separate samples or runs), and their calls can disagree. Calls of active or inactive are those of the source. Calls come from the whole dose curve; as a rule, active = well fitted curve in the direction sought with a large enough effect in the repeat runs; inconclusive = weak or mixed curves; inactive = no such curve, though single readings can be large; an effect the other way counts as inactive or inconclusive.
# Tests used:
# [1] = qHTS RealTime-Glo MT Cell Viability Assay in HepG2 cells - 40 hour (AID 1224870); note: nearly all actives have a fitted effect of over 50% in size
# In short: (§1)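 HepG2 cells mixed with RealTime-Glo MT reagents (NanoLuc plus cell-permeant prosubstrate) were seeded at 600 cells/well, incubated 5 h at 37 C/5% CO2, then pinned with compounds in DMSO; nonlytic luminescence tracked viability during 40 h treatment.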
# [2] = qHTS RealTime-Glo MT Cell Viability Assay in HEK293 cells - 16 hour (AID 1224872); note: nearly all actives have a fitted effect of over 50% in size; note: potency is the fitted concentration of half-maximal effect
# In short: (§2)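 HEK293 cells were seeded at 600 cells/well together with NanoLuc luciferase and cell-permeant prosubstrate, preincubated 5 h at 37 C/5% CO2, then given compound in DMSO by pintool. Luminescence from viable-cell prosubstrate reduction was read repeatedly over 40 h.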
# [3] = qHTS RealTime-Glo MT Cell Viability Assay in HepG2 cells - 8 hour (AID 1224873); note: nearly all actives have a fitted effect of over 55% in size
# In short: as §1
# [4] = qHTS RealTime-Glo MT Cell Viability Assay in HEK293 cells - 40 hour (AID 1224874); conditions: RealTime-Glo luminescence; max response: stronger effect = lower value; note: nearly all actives have a fitted effect of over 50% in size; note: potency is the fitted concentration of half-maximal effect
# In short: (§3)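 Real-time viability in HEK293: signal arises when living cells convert a prosubstrate for NanoLuc in the medium, so luminescence tracks viable cell number. Compound (23 nL, DMSO) added 5 h post-seeding; kinetic reads at 0–40 h, 37 C.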
# [5] = A CellTox Green Cytotoxicity Assay to monitor cytotoxicity in HEK293 cells - 24 hour (AID 1224875); note: series mostly up to about 77 µM; nearly all actives have a fitted effect of over 45% in size
# In short: (§4)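 Cells (HEK293, 600/well) and dye reagent are dispensed together. After 5 h at 37 C, 23 nL compound is pinned in. Plates stay at 37 C for 40 h with fluorescence read at 0h, 8h, 16h, 24h, 32h and 40h.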
# [6] = qHTS RealTime-Glo MT Cell Viability Assay in HepG2 cells - 32 hour (AID 1224877); note: nearly all actives have a fitted effect of over 55% in size
# In short: (§5)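 HepG2 cells were seeded at 600 cells/well together with NanoLuc luciferase and a cell-permeant prosubstrate, preincubated 5 h at 37 C/5% CO2, then pin-dosed with compounds in DMSO. Nonlytic luminescence from viable cells was read at each time point.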
# [7] = A CellTox Green Cytotoxicity Assay to monitor cytotoxicity in HepG2 cells - 24 hour (AID 1224878); note: nearly all actives have a fitted effect of over 45% in size
# In short: (§6)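 Cells and non-lytic dye reagent are dispensed together (600 HepG2 cells/well) and incubated 5 h before DMSO compound transfer. Kinetic fluorescence is then recorded in the same wells during 40 h at 37 C.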
# [8] = A CellTox Green Cytotoxicity Assay to monitor cytotoxicity in HepG2 cells - 40 hour (AID 1224879); note: nearly all actives have a fitted effect of over 40% in size
# In short: as §6
# [9] = qHTS RealTime-Glo MT Cell Viability Assay in HEK293 cells - 0 hour (AID 1224880); note: top concentration of the series differs between compounds; nearly all actives have a fitted effect of over 45% in size
# In short: as §3
# [10] = A CellTox Green Cytotoxicity Assay to monitor cytotoxicity in HEK293 cells - 32 hour (AID 1224881); note: nearly all actives have a fitted effect of over 40% in size
# In short: as §4
# [11] = A CellTox Green Cytotoxicity Assay to monitor cytotoxicity in HepG2 cells - 32 hour (AID 1224883); note: nearly all actives have a fitted effect of over 50% in size
# In short: as §6
# [12] = A CellTox Green Cytotoxicity Assay to monitor cytotoxicity in HEK293 cells - 8 hour (AID 1224884); note: nearly all actives have a fitted effect of over 35% in size
# In short: as §4
# [13] = qHTS RealTime-Glo MT Cell Viability Assay in HepG2 cells - 16 hour (AID 1224885); note: nearly all actives have a fitted effect of over 50% in size
# In short: as §5
# [14] = qHTS RealTime-Glo MT Cell Viability Assay in HEK293 cells - 24 hour (AID 1224886); note: nearly all actives have a fitted effect of over 50% in size; note: potency is the fitted concentration of half-maximal effect
# In short: as §2
# [15] = qHTS RealTime-Glo MT Cell Viability Assay in HEK293 cells - 8 hour (AID 1224887); note: nearly all actives have a fitted effect of over 50% in size; note: potency is the fitted concentration of half-maximal effect
# In short: as §3
# [16] = A CellTox Green Cytotoxicity Assay to monitor cytotoxicity in HEK293 cells - 16 hour (AID 1224888); note: nearly all actives have a fitted effect of over 35% in size
# In short: as §4
# [17] = qHTS RealTime-Glo MT Cell Viability Assay in HepG2 cells - 0 hour (AID 1224889); note: nearly all actives have a fitted effect of over 50% in size
# In short: as §5
# [18] = A CellTox Green Cytotoxicity Assay to monitor cytotoxicity in HepG2 cells - 16 hour (AID 1224876); note: nearly all actives have a fitted effect of over 45% in size
# In short: as §6
# [19] = A CellTox Green Cytotoxicity Assay to monitor cytotoxicity in HepG2 cells - 0 hour (AID 1224882); note: nearly all actives have a fitted effect of over 35% in size
# In short: as §6
# [20] = A CellTox Green Cytotoxicity Assay to monitor cytotoxicity in HEK293 cells - 40 hour (AID 1224871); note: nearly all actives have a fitted effect of over 45% in size
# In short: as §4
structure (smiles),measurement,setting,value
O=[N+]([O-])c1cc(N(CCO)CCO)ccc1NCCO,Potency,[1],inactive
same,Potency,[2],inactive
same,Potency,[3],inactive
same,max response,[4],0.623% (inactive) and 8.81% (inactive)
same,Potency,[5],inactive
same,Potency,[6],inactive
same,Potency,[7],inactive
same,Potency,[8],inactive
same,Potency,[9],inactive
same,Potency,[10],inactive
same,Potency,[11],inactive
same,Potency,[12],inactive
same,Potency,[13],inactive
same,Potency,[14],inactive
same,Potency,[15],inactive
same,Potency,[16],inactive
same,Potency,[17],inactive
O=C(Cl)c1c(Cl)c(Cl)c(C(=O)Cl)c(Cl)c1Cl,Potency,[1],inactive
same,Potency,[2],inactive
same,Potency,[3],inactive
same,max response,[4],8.71% (inactive) and 13.6% (inactive)
same,Potency,[5],inactive
same,Potency,[18],inactive
same,Potency,[6],inactive
same,Potency,[7],inactive
same,Potency,[8],inactive
same,Potency,[9],inactive
same,Potency,[10],inactive
same,Potency,[19],inactive
same,Potency,[11],inactive
same,Potency,[12],inactive
same,Potency,[13],inactive
same,Potency,[14],inactive
same,Potency,[15],inactive
same,Potency,[16],inactive
CCCCC(CC)COC(=O)/C=C\C(=O)OCC(CC)CCCC (stereo unspecified),Potency,[1],inactive
same,Potency,[2],inactive
same,max response,[4],1.02% (inactive) and -3.16% (inactive)
same,Potency,[5],inactive
same,Potency,[18],inactive
same,Potency,[6],inactive
same,Potency,[7],inactive
same,Potency,[8],inactive
same,Potency,[9],inactive
same,Potency,[10],inactive
same,Potency,[19],inactive
same,Potency,[11],inactive
same,Potency,[12],inactive
same,Potency,[14],inactive
same,Potency,[15],inactive
same,Potency,[16],inactive
same,Potency,[17],inactive
S=c1nc[nH]c2nc[nH]c12,Potency,[1],inactive
same,Potency,[20],inactive
same,Potency,[2],inactive
same,Potency,[3],inactive
same,Potency,[4],16.9 µM (active)
same,Potency,[5],inactive
same,Potency,[6],inactive
same,Potency,[7],inactive
same,Potency,[8],inactive
same,Potency,[9],inactive
same,Potency,[10],inactive
same,Potency,[11],inactive
same,Potency,[12],inactive
same,Potency,[13],inactive
same,Potency,[14],19 µM (active)
same,Potency,[15],inactive
same,Potency,[16],inactive
same,Potency,[17],inactive
O=[N+]([O-])c1cccc(Cl)c1,Potency,[1],inactive
same,Potency,[2],inactive
same,Potency,[3],inactive
same,max response,[4],7.7% (inactive)
same,Potency,[5],inactive
same,Potency,[18],inactive
same,Potency,[6],inactive
same,Potency,[7],inactive
same,Potency,[8],inactive
same,Potency,[9],inactive
same,Potency,[10],inactive
same,Potency,[19],inactive
same,Potency,[11],inactive
same,Potency,[12],inactive
same,Potency,[13],inactive
same,Potency,[14],inactive
same,Potency,[15],inactive
same,Potency,[16],inactive
Oc1ccc2ccccc2c1,Potency,[1],inactive
same,Potency,[2],inactive
same,Potency,[3],inactive
same,max response,[4],17.4% (inactive) and 0.276% (inactive)
same,Potency,[5],inactive
same,Potency,[6],inactive
same,Potency,[7],inactive
same,Potency,[8],inactive
same,Potency,[9],inactive
same,Potency,[10],inactive
same,Potency,[11],inactive
same,Potency,[12],inactive
same,Potency,[13],inactive
same,Potency,[14],inactive
same,Potency,[15],inactive
same,Potency,[16],inactive
Oc1ccc(OCc2ccccc2)cc1,Potency,[20],inactive
same,Potency,[2],957 nM (active) and inactive
same,Potency,[3],inactive
same,Potency,[4],1.2 µM (active)
same,max response,[4],-10.3% (inactive)
same,Potency,[5],inactive
same,Potency,[6],inactive
same,Potency,[7],inactive
same,Potency,[8],inactive
same,Potency,[9],inactive
same,Potency,[10],inactive
same,Potency,[19],inactive
same,Potency,[11],inactive
same,Potency,[12],inactive
same,Potency,[13],inactive
same,Potency,[14],853 nM (active) and inactive
same,Potency,[15],853 nM (active) and inactive
same,Potency,[16],inactive
NC(=O)NNc1ccccc1,Potency,[1],inactive
same,Potency,[20],inactive
same,Potency,[2],inactive
same,Potency,[3],inactive
same,max response,[4],15.8% (inactive) and 8.69% (inactive)
same,Potency,[5],inactive
same,Potency,[6],inactive
same,Potency,[7],inactive
same,Potency,[8],inactive
same,Potency,[9],inactive
same,Potency,[10],inactive
same,Potency,[11],inactive
same,Potency,[12],inactive
same,Potency,[13],inactive
same,Potency,[14],inactive
same,Potency,[15],inactive
same,Potency,[16],inactive
same,Potency,[17],inactive
CC(C)(N=C=O)c1cccc(C(C)(C)N=C=O)c1,Potency,[1],inactive
same,Potency,[2],inactive
same,Potency,[3],inactive
same,max response,[4],0.966% (inactive)
same,Potency,[5],inactive
same,Potency,[18],inactive
same,Potency,[6],inactive
same,Potency,[7],inactive
same,Potency,[8],inactive
same,Potency,[9],inactive
same,Potency,[10],inactive
same,Potency,[11],inactive
same,Potency,[12],inactive
same,Potency,[13],inactive
same,Potency,[14],inactive
same,Potency,[15],inactive
same,Potency,[16],inactive
same,Potency,[17],inactive
CCCCCCCCCCCCOCC1CO1 (stereo unspecified),Potency,[1],inactive
same,Potency,[2],inactive
same,Potency,[3],inactive
same,max response,[4],-10.9% (inactive) and -25.4% (inactive)
same,Potency,[5],inactive
same,Potency,[6],inactive
same,Potency,[7],inactive
same,Potency,[8],inactive
same,Potency,[9],inactive
same,Potency,[10],inactive
same,Potency,[11],inactive
same,Potency,[12],inactive
same,Potency,[13],inactive
same,Potency,[14],inactive
same,Potency,[15],inactive
same,Potency,[16],inactive
same,Potency,[17],inactive
O=S(=O)(Oc1ccc(Cl)cc1Cl)c1ccccc1,Potency,[20],inactive
same,Potency,[2],inactive
same,Potency,[3],inactive
same,Potency,[4],14 µM (active)
same,max response,[4],-21.1% (inactive)
same,Potency,[5],inactive
same,Potency,[6],inactive
same,Potency,[7],inactive
same,Potency,[8],inactive
same,Potency,[9],inactive
same,Potency,[10],inactive
same,Potency,[11],inactive
same,Potency,[12],inactive
same,Potency,[13],inactive
same,Potency,[14],inactive
same,Potency,[15],inactive
same,Potency,[16],inactive
same,Potency,[17],inactive
CC1=CC[C@H]2C[C@@H]1C2(C)C,Potency,[1],inactive
same,Potency,[2],inactive
same,Potency,[3],inactive
same,max response,[4],0.867% (inactive) and -1.12% (inactive)
same,Potency,[5],inactive
same,Potency,[18],inactive
same,Potency,[6],inactive
same,Potency,[7],inactive
same,Potency,[8],inactive
same,Potency,[9],inactive
same,Potency,[10],inactive
same,Potency,[11],inactive
same,Potency,[12],inactive
same,Potency,[13],inactive
same,Potency,[14],inactive
same,Potency,[15],inactive
same,Potency,[16],inactive
Cc1cc(O)c2c(c1)C(=O)c1cc(O)cc(O)c1C2=O,Potency,[1],inactive
same,Potency,[20],inactive
same,Potency,[2],inactive
same,Potency,[3],inactive
same,Potency,[5],inactive
same,Potency,[6],inactive
same,Potency,[7],inactive
same,Potency,[8],inactive
same,Potency,[9],inactive
same,Potency,[10],inactive
same,Potency,[11],inactive
same,Potency,[12],inactive
same,Potency,[13],inactive
same,Potency,[15],inactive
same,Potency,[16],inactive
same,Potency,[17],inactive
